The target of the first assay is SMYD3. In words: pooled miR-30 sensor sort-seq; sequence = guide strand. As to conditions: shRNA.
Turning to TTTTTCTGACACTTAGCACTAC, the sensor-assay potency score (higher = more potent) is -0.019.

TAGCATATCAGCATCCTTGTCC gave a sensor-assay potency score (higher = more potent) of 0.139. TTCTTCTAAAAGTAGAATCAAA yielded a sensor-assay potency score (higher = more potent) of -1.27. Take TTTACCTACACAAACACGGAAC: the sensor-assay potency score (higher = more potent) is -0.662. On the same count and under the same terms, the same measure for TAGCACTACAGTATTTGGCGAC: 0.0593; for TTGAACTTCCTTCCATACTTGC: -0.357. For the sequence TTTTCTGACACTTAGCACTACA, the sensor-assay potency score (higher = more potent) is -0.327.

With TTTGTTAATATTTGACTCCAGA, the sensor-assay potency score (higher = more potent) is -0.278.

TAGAATCAAATCTTCAATCAGG displayed a sensor-assay potency score (higher = more potent) of -0.0994. With TTGAACACAATCGAACAGTTGG, the sensor-assay potency score (higher = more potent) amounted to 0.615.

TAGGCCAACACCAACTTCCTGC returned a sensor-assay potency score (higher = more potent) of 0.026.

Another assay deals with SNAP23. The assay is described as above. Particulars: shRNA.
Take TTCTTTGTTCTATTACATGGGC: the sensor-assay potency score (higher = more potent) is -0.51. Turning to TTAGTTATGCTATTACATGGGC, the sensor-assay potency score (higher = more potent) is -0.215. Consider TTGGTTGCTGAAGCTGACCATT, for which the sensor-assay potency score (higher = more potent) was -0.861. Sequence TTAGATACTACATTGCAAGGTG showed a sensor-assay potency score (higher = more potent) of 0.78. Consider TTGTTCCTTTTGTTCATCCAGC, for which the sensor-assay potency score (higher = more potent) was -0.861. Sequence TATAACTGCAACTTAAATCAAA had a sensor-assay potency score (higher = more potent) of -0.858.

As to TTGAGTCAGGTTCTCTTCCATT, the sensor-assay potency score (higher = more potent) is -1.05. In the case of TTGGTGTCAGCCTTGTCTGTGA, the sensor-assay potency score (higher = more potent) came to 0.24. TTTTACTGAGGTAACAACCTCT had a sensor-assay potency score (higher = more potent) of 0.719. The sequence TAATGTATCCACCACTGGCTGC came in with a sensor-assay potency score (higher = more potent) of -0.654. For TAATCTGGTGAGCTCTCTGTTG, the sensor-assay potency score (higher = more potent) was -0.844. TTATTTGTGGATTTTGAGCATC registered a sensor-assay potency score (higher = more potent) of -0.871.

The next assay deals with SNAPC2. The assay is described as above. Particulars: shRNA.
TTATCTTCTCAGCCAGATCCGT gave a sensor-assay potency score (higher = more potent) of -0.528.

Turning to AGTACTTGTAGATCTTCTCAAA, the sensor-assay potency score (higher = more potent) was -1.85.

In turn, TTTCAGTTCGCTGTGCTCGGCC had a sensor-assay potency score (higher = more potent) of -0.483. In the case of AAGTACTTGTAGATCTTCTCAA, the sensor-assay potency score (higher = more potent) was found to be 0.257. Same read-out and setting: in the case of TGTAGATCTTCTCAAAGTCCAC it was -0.752; in that of TATCTTCTCAGCCAGATCCGTC, -0.959. For TTCAGTGGAGGGACCAGCCGAC, the sensor-assay potency score (higher = more potent) is -0.383. Consider TCAGGGGACAGATCCCAGCTGC, for which the sensor-assay potency score (higher = more potent) was -0.373. Same read-out and setting: the same measure for AAGTGACATGAGCAGGTCGAGG: -1.64; for TAGATCTTCTCAAAGTCCACAG: -0.173. TTCTCAGCCAGATCCGTCCAGA came in with a sensor-assay potency score (higher = more potent) of -0.94.

On to TCAGCTGCTGAGAGCTCGGGGC, for which the sensor-assay potency score (higher = more potent) was -1.02.

The target in a further assay is SNCG. The assay is described as above. Particulars: shRNA.
In turn, TACAACATTCTCCTTGGTCTTG showed a sensor-assay potency score (higher = more potent) of -0.826. In turn, TTCTCCTTGGTCTTGGCTCCCA had a sensor-assay potency score (higher = more potent) of -0.654. In the case of TTTGGATGCCACACCCTCCTGT, the sensor-assay potency score (higher = more potent) is -0.0802.

Take ACAACATTCTCCTTGGTCTTGG: the sensor-assay potency score (higher = more potent) was -0.611.

With CTGTACAACATTCTCCTTGGTC, the sensor-assay potency score (higher = more potent) is -1.03.

The record behind these values is the OligoGym collection.
Note: reference of the scale not given here.
